An excerpt weighted towards active compounds, which were near 0.44% of everything screened.
Epigenetic mod = qHTS Assay for Epigenetic Modulators; mouse C127i GFP locus derepression, cytometry, 30 h; Potency, µM (series often up to 46.1 µM), inactives show top-dose GFP derepression (activation); 68,000 compounds, 0.09% hits; also: % of control where 0% means no effect
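Derepression screen: silenced CMV-GFP reporter in murine C127i cells, 30 h compound incubation at 37 C, washed cells imaged by laser-scanning cytometer to enumerate GFP-expressing objects of 20 to 120 um.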
UbGFP stabilizer = Ubiquitin-GFP Assay. Ubiquitin-GFP reporter cells, proteasome inhibition, GFP fluorescence; response scale: untreated = 0%, 10 µM MG-132 = 100%. Potency, µM (top dose mostly 45.9 µM), without a hit: top-dose activation (GFP accumulation), actives largely listed as activators. 67,000 tested, under 10 active; active = well fitted activation curve with a large enough effect, not every such curve was filed as active; inconclusive = small, poorly fitted or top-dose-only effect, or another doubt; inactive = no such curve, though single readings can be large or run the other way; also: potency is read from the fitted curve at half-maximal effect
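Reporter cells (U2OS, ubiquitin-G76V-GFP fusion) are plated overnight, then treated 4 hr at 37 °C with compound titrations from 46 uM down to 2.9 nM. Activity is scaled against untreated cells and 10 uM MG-132.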
HBB splicing = qHTS Assay for Modulators of Hemoglobin Beta Chain Splicing; Potency, µM (doses to about 46.1 µM), inactives show at the highest dose activation, most hits filed as activators; HBB splicing reporter cell assay, activation; EGFP reporter with mutant IVS2-654 intron; response scale: normalised to 500 nM splice-correcting PNA; 65,000 compounds, 0.06% hits; also: potency is read from the fitted curve at half-maximal effect; 0% is about no effect
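Compounds were applied for 2 days to HeLa EGFP-654 cells, 500/well in Optimem with 2% FCS. The reporter's EGFP is disrupted by mis-splicing of beta-globin intron IVS2-654. Readout: summed well GFP fluorescence from 488 nm laser scanning; reference was 500 nM antisense […] 654 PNA.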
Hsp90 Hop PPI = qHTS Assay for Disrupters of an Hsp90 Co-Chaperone Interaction. 71,000 compounds, 0.44% hits. Hsp90 C-terminal peptide / TPR2A (Hop) interaction, human. AlphaScreen TPR2A-His6 binding biotin-Hsp90 C-terminal peptide. AID 595, 2007. Potency, µM (top dose mostly 57 µM), for inactives: top-dose activity change, negative = inhibition; active = well fitted curve in either direction with a large enough effect; inconclusive = small, poorly fitted or top-dose-only effect, or another doubt; also: potency is read from the fitted curve at half-maximal effect; % is scaled to controls: 0 for no effect and ±100 for the full control effect
USP2a inh = qHTS Assay for Inhibitors of Ubiquitin-specific Protease USP2a | USP2a enzymatic assay, qHTS inhibition | AID 927, 2007 | 60,000 compounds, 0.1% hits | Potency, µM (series often up to 38.3 µM), for the others: at the top dose activity change, negative = inhibition, actives largely listed as inhibitors; also: potency is read from the fitted curve at half-maximal effect; nearly all actives have a fitted effect of over 60% in size
Target sequence (O75604 whole entry, looked up): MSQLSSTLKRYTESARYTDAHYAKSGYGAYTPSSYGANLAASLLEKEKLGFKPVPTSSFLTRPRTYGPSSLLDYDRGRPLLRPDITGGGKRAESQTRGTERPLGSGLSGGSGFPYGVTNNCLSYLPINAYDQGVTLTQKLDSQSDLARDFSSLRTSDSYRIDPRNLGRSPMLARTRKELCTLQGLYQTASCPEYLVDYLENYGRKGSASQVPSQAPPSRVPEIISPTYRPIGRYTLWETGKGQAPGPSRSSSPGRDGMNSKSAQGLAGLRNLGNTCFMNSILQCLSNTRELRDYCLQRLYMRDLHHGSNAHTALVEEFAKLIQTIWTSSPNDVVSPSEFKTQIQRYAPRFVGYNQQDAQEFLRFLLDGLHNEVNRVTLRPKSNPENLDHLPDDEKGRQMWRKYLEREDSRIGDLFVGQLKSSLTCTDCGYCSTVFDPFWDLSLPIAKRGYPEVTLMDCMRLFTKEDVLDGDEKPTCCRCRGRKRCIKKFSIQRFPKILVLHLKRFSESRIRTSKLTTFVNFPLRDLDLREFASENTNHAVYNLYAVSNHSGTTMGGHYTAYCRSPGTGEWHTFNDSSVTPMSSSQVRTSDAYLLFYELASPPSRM
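USP2 core (20 nM final) was preincubated with compound for 30 min at RT in 20 mM Tris-HCl pH 8.0, 2 mM CaCl2, 2 mM beta-mercaptoethanol; Ub-PLA2 (20 nM) plus NBD C6-HPC (20 uM) then added, fluorescence read after 2.5 h.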
Hsp90 TPR2A CRC = Confirmation Concentration-Response Assay and Counterscreen for Disrupters of an Hsp90 Co-Chaperone Interaction; shares compounds with Hsp90 Hop PPI; AlphaScreen TPR2A-His6 / biotin-Hsp90 peptide binding; activity, negative = inhibition, % at 40 µM or 46 µM, hits read low; 45 compounds, 100% hits; AID 632, 2007;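 active = compound lowering the Hsp90 and TPR2A binding signal, whether or not the linker counterscreen also flagged it as an artifact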
Active calls of the source: *; ? = inconclusive; / = not tested or not shown; + = active, no number; [ ] = another dose, or the depositor's remark. Unless noted, calls follow the shape of the dose curve; as a rule, active = well fitted curve in the direction sought with a large enough effect; inconclusive = small, poorly fitted or top-dose-only effect, or another doubt; inactive = no such curve, though single readings can be large; an effect the other way counts as inactive or inconclusive.

SMILES	Epigenetic mod	UbGFP stabilizer	HBB splicing	Hsp90 Hop PPI	USP2a inh	Hsp90 TPR2A CRC
Oc1c(CN2CCOCC2)cc(COCc2ccccc2)c2cccnc12	?	0.4%	-0.8%	1.58µM*	22.4%	-99.7*[alpha-screen platform artifact]
c1ccc(-c2n[nH]c(-c3ccccn3)n2)nc1	-5.3%	5.8%	-0.1%	0.2µM*	6.1%	-98.3*[alpha-screen platform artifact]
CC[C@@H]1OC(=O)[C@@H](C)[C@H](O[C@@H]2C[C@@](C)(OC)[C@@H](O)[C@H](C)O2)[C@H](C)[C@H](O[C@@H]2O[C@@H](C)C[C@@H](N(C)C)[C@H]2O)[C@@](C)(O)C[C@H](C)C(=O)[C@@H](C)[C@H](O)[C@@]1(C)O	-4.7%[9.22 µM]	2.6%	/	0.1%	/	/
CC1(C)CCC[C@@]2(C)[C@@H]1CC[C@]1(C)OC(=O)C[C@@H]21	-2.4%[9.22 µM]	4.6%	/	?	/	/
N#Cc1nc(Cc2cccc3ccccc23)oc1NCCN1CCCCC1	5.7%	0.1%	-1.0%	7.94µM*	19.4%	-23.3
Cc1cc2c(c(=O)o1)[C@@H](O)[C@H]1O[C@@H]1C2=O	/	/	1.8%[9.22 µM]	/	/	/
COC(=O)Cc1cc(=O)n(-c2nc3ccccc3[nH]2)[nH]1	1.6%	0.4%	0.5%	7.94µM*	19.5%	-99.5*[alpha-screen platform artifact]
CCC1CCCCN1c1nc(-c2ccncc2)nc2ccccc12 (stereo unspecified)	2.3%[20.6 µM]	/	/	/	/	/
CCc1[nH]nc2c1C(c1cccnc1)C(C#N)=C(N)O2 (stereo unspecified)	2.7%	9.3%	-1.1%	-2.4%	0.5%	/
CCOC(=O)c1c2c(n3ccccc13)C(=O)c1ccccc1C2=O	6.9%[9.22 µM]	-9.0%[9.17 µM]	3.16µM*	-17.5%[11 µM]	/	/
Cc1cc(C)nc(SCCc2cccc[n+]2C)n1	2.2%[9.22 µM]	5.5%[9.17 µM]	-1.6%[9.22 µM]	0.7%[11 µM]	/	/
CCCc1nc2c(=O)n(C)c(=O)nc-2n(C)n1	/	/	/	/	/	+
c1ccc(-c2ccc(-c3nc(-c4ccccn4)no3)cc2)cc1	0.0%	-3.1%	-0.7%	8.6%	/	/
CC1=CC(=O)c2ccccc2C1=O	0.5%[20.6 µM]	-6.4%[20.5 µM]	12.6µM*	-4.9%[26 µM]	?	/
COc1ccc(-c2nc3cnc(N4CCNCC4)nc3n(C3CC3)c2=O)cc1	0.0%[9.22 µM]	2.0%	0.7%	-1.9%	55.2%	/
Nc1nc(Sc2ccc([N+](=O)[O-])c3nonc23)c2[nH]cnc2n1	?	-7.7%[9.17 µM]	3.16µM*	-5.0%[11 µM]	/	/
N#C/C(=C\c1c[nH]c2ccccc12)C(=O)c1ccc(O)c(O)c1	0.5%	5.8%	-1.8%	?	?	/
CN(C)C=C1C(=O)c2ccccc2C1=O	4.9%[20.6 µM]	/	/	/	/	/
CN1CCc2c(sc3c2C(=O)NC(c2ccccn2)N3)C1 (stereo unspecified)	-0.4%	3.8%	3.5%[1.84 µM]	15.8µM*	17.4%	-81.3*[alpha-screen platform artifact]
CCCCC(=O)N(CCOC)c1nnc(-c2ccc(OC)cc2)s1	1.9%	0.0%	/	-0.5%	2µM*	/
Cc1ccccc1CS(=O)(=O)Cc1ccc(C(=O)NCc2ccccn2)o1	-2.2%	0.0%	0.7%	3.98µM*	22.6%	-91.4*[alpha-screen platform artifact]
CCN1C(=S)SC(=O)C1=C1C=C(C)OC(C)=C1	27.2%	0.0%	-3.7%	-18.3%	11.8%	/
